Screens: PubChem, National Center for Advancing Translational Sciences (NCATS)
aSyn rescue: inhibitors of alpha-synuclein toxicity in yeast | Yeast expressing alpha-synuclein, growth rescue, BacTiter-Glo, 24 h | Potency, µM (highest dose often 46.1 µM), usual class: activators | hit rate 0.14% among 370,000 | AID 652106; note: nearly all actives have a fitted effect of over 65% in size
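Screening used galactose-induced yeast with toxic alpha-synuclein levels, exposed to compound for 24 hr at 30 deg C. Cell growth, read with BacTiter-Glo luminescence, gave the measured signal.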
ERG Ets-DNA blk: ERG Ets/DNA interaction inhibition; P11308; fluorescence polarization, His-ERG Ets domain / labelled DNA; Potency, µM (series often up to 76.9 µM), actives largely listed as inhibitors; hit rate 0.028% among 370,000; AID 624246; active = well fitted inhibition curve with a large enough effect in the polarisation, with a control signal flat; inconclusive = small, poorly fitted or top-dose-only effect, or effect the other way, or a change in a side signal; inactive = no such curve, though single readings can be large or run the other way; the % refers to the polarisation;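 note: polarization taken with two DNA probes labelled with fluorescein and Texas red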
Target sequence (P11308 whole entry, looked up, the tested form may be a part): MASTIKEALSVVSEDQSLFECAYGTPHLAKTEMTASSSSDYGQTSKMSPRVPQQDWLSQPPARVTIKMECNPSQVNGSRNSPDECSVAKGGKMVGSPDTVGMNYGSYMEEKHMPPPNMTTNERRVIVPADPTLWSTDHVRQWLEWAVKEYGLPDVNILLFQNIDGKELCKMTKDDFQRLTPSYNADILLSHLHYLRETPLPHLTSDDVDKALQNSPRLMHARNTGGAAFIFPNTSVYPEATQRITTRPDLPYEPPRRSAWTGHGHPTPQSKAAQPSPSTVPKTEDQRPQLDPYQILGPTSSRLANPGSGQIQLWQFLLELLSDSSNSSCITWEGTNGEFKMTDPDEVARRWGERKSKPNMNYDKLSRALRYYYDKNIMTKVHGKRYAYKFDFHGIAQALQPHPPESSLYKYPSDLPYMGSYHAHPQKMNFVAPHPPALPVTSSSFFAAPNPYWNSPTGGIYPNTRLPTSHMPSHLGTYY
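His-tagged ERG Ets domain (1 uM in the protein solution; 300mM KCl, 50mM Tris-HCl, 1mM EDTA, 1mM DTT, pH 7.5) received compound, then a probe mix of 5 nM fluorescein-DNA and 100nM Texas-615-DNA. Fluorescence polarization was read for both dyes.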
FUS yeast rescue: rescues growth of FUS-expressing yeast; S. cerevisiae FUS-expressing, growth rescue, OD600, 24 h; Potency, µM (highest dose often 76.6 µM), most hits filed as activators; hit rate 0.24% among 390,000; note: nearly all actives have a fitted effect of over 55% in size
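Quantitative HTS measuring growth restoration of FUS-toxic yeast. Galactose-induced cells (OD 0.005) were exposed 24hr at 30C to compounds at several concentrations, then absorbance at 600 nm was recorded.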
TDP-43 yeast inh: TDP-43 toxicity inhibition in yeast; TDP-43 expressing yeast growth rescue, BacTiter-Glo, 24 h; Potency, µM (series often up to 46.1 µM), usual class: activators; hit rate 1.8% among 410,000; note: nearly all actives have a fitted effect of over 50% in size
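Readout is BacTiter-Glo luminescence of cell growth, so inhibitors register as activators. TDP-43-expressing yeast at OD600=0.02 in galactose medium, after raffinose pregrowth to mid-log, were incubated with compound for 24 hr at 30 deg C.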
Mito fusion yeast: mitochondrial division inhibition or fusion activation; hit rate 0.23% among 320,000; S. cerevisiae fusion-defective mutant growth rescue, CellTiterGlo 48 h; Potency, µM (series often up to 46.1 µM), most hits filed as activators; AID 485298; note: nearly all actives have a fitted effect of over 45% in size
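Temperature-sensitive fusion-defective S. cerevisiae (e.g. fzo1-1, mgm1-5) were grown with compound in YPEG medium (3% ethanol, 3% glycerol) for 48 hours at 37C. Growth rescue was measured as viability by CellTiterGlo luminescence after 10 minutes at ambient.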
Abeta yeast res: compounds reversing amyloid beta toxicity in yeast; AID 1347071; yeast expressing A-beta42, growth rescue, OD600, 48 h; response scale: 0% DMSO, 100% iron-clioquinol control; Potency, µM (top dose mostly 46.1 µM), hits mostly activators; hit rate 0.063% among 410,000; note: nearly all actives have a fitted effect of over 55% in size
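Growth rescue measured by 600 nm absorbance after 48 h yeast culture at 30 C with compound. Values normalized between DMSO and an equimolar ferric chloride plus clioquinol control.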
A number is an active result; 0 = inactive; ? = inconclusive; - = not tested or not shown; [ ] = dose if it differs, or a comment. A selection: hits, their analogues and other compounds. The true share with any hit is near 2.2%. Unless noted, calls come from the whole dose curve; as a rule, active = well fitted curve in the direction sought with a large enough effect; inconclusive = small, poorly fitted or top-dose-only effect, or another doubt; inactive = no such curve, though single readings can be large; an effect the other way counts as inactive or inconclusive.

SMILES	aSyn rescue	ERG Ets-DNA blk	FUS yeast rescue	TDP-43 yeast inh	Mito fusion yeast	Abeta yeast res
O=C(Nc1ccc2c(c1)OCCO2)c1cccc(Br)c1	0	0	0	0	0	0
CCCC(Oc1ccc(Br)cc1)c1nc2c3cc(OC)c(OC)cc3nc(=S)n2[nH]1 (configuration not stated)	0	0	-	0	0	0
O=C(Oc1cccc(NC(=O)c2ccccc2Cl)c1)c1ccc([N+](=O)[O-])cc1	0	0	0	13µM	0	0
COc1cccc(Nc2nc(C(N)CCc3ccccc3)cs2)n1 (configuration not stated)	0	-	0	0	-	0
Cc1ccccc1OCc1ccc(-c2nc(C#N)c(NCc3cccnc3)o2)o1	-	0	?	0	-	0
Cc1ccc(C(=O)NCC(=O)OCc2cc(=O)n3nc(C4CC4)sc3n2)cc1	-	0	0	0	-	0
CC(=O)Nc1ccc(S(=O)(=O)Nc2nc3ccccc3nc2Nc2ccccc2)cc1	0	0	0	0	0	0
CCOC(=O)c1nn(-c2ccc(C)cc2)cc1C(=O)c1ccccc1	-	0	0	13µM	0	0
CCn1c(CSc2nnc(-c3cccnc3)n2-c2ccccc2C)nc2cc(C(=O)O)ccc21	-	-	-	-	0	-
CC(=O)COc1ccc2c(-c3ccccc3)cc(=O)oc2c1C	0	0	0	?	0	0
O=C(C[n+]1cc(-c2ccccc2)n2c1CCC2)Nc1nc(-c2ccccc2)cs1	0	0	-	0	0	0
COc1cccc(Nc2nc3ccccc3n3cnnc23)c1	0	0	0	12.6µM	0	0
CC1(C)Cc2c(sc3nnn(Cc4ccc(Cl)cc4)c(=O)c23)CO1	0	0	-	13µM	0	0
CC(=O)C1=CCC(c2ccccc2)N(S(=O)(=O)c2ccccc2)C1 (configuration not stated)	0	-	0	0	-	0
Cn1c(SCC(=O)Nc2ccc(Cl)cc2F)nnc1-c1ccco1	2.8µM	0	0	0	0	0
O=C(CSc1ccc(-c2cccnc2)nn1)N1CCCCCC1	0	0	0	-	0	0
CCC(NC(=O)CCC(=O)N1CCN(S(=O)(=O)c2ccc(C)cc2)CC1)c1ccc(C)cc1 (configuration not stated)	0	0	0	0	0	0
Cc1ccc(O)c(C(=O)/C=C/c2ccc3c(c2)OCCO3)c1	0	0	0	18µM	0	0
Cc1nc2ccccc2nc1Nc1cccc(Cl)c1	0	0	0	12.6µM	0	?
CCOc1ccc(S(=O)(=O)NCC(c2cccs2)S(=O)(=O)c2ccc(C)cc2)cc1 (configuration not stated)	-	0	0	2.8µM	-	0
COC(=O)c1sccc1NC(=O)Nc1ccc(OC)c(OC)c1	0	0	0	0	0	0
O=C(Nc1ccc(F)cc1)c1ccccc1Oc1ccc(C(F)(F)F)cc1[N+](=O)[O-]	14µM	0	-	22µM	?	0
O=C(c1ccc(Cl)c(Cl)c1)N1CCC(=O)N(C(COCc2cccc(Cl)c2)Cc2ccccc2)CC1 (configuration not stated)	?	0	?	0	35µM	0
CC(=C/c1ccccc1)/C=N/N1CCN(Cc2ccc(C)cc2)CC1	0	0	0	0[1.82 µM]	0	0
O=C(Cn1cc(SCc2c(F)cccc2Cl)c2ccccc21)N1CCCC1	-	0	0	0	-	0
SMILES	aSyn rescue	ERG Ets-DNA blk	FUS yeast rescue	TDP-43 yeast inh	Mito fusion yeast	Abeta yeast res
Cc1ccccc1C(=O)NC1CCCCN(Cc2cccc(C(F)(F)F)c2)C1=O (configuration not stated)	-	-	0	-	-	-
O=c1sc(Nc2ccccc2)nc2ccsc12	0	0	0	18µM	0	0
O=c1nc2c(O)cccn2c2c1c(=O)[nH]c1ccccc12	0	0	0	0	0	0
O=c1cc(C(O)C[N+](=O)[O-])occ1OCc1ccccc1 (configuration not stated)	0	0	32µM	0	-	0
CCCCNc1nc(N(C)c2ccccc2)nc(-n2ccnc2)n1	0	0	0	14µM	0	0
CN(C)C(CNC(=O)/C=C/c1cccc(Cl)c1)c1ccccc1 (configuration not stated)	0	40µM	0	0	0	0
CC(=O)Nc1ccc(/C=C/C(=O)c2ccc3c(c2)OCCO3)cc1	0	0	0	0	0	0
CCOC(=O)[C@]12CCCC3=C1N(CCC3)C(=O)[C@@H](CC(=O)NCc1ccc(OC)c(OC)c1)C2	-	-	0	-	-	-
Cc1cccc(-c2nc(CCNC(=O)c3ccccc3Br)cs2)c1	-	0	0	13µM	-	0
Brc1ccccc1-c1nnc(-c2cccnc2)o1	0	0	0	15.8µM	0	0
Oc1ccc(N2CCN(c3ncnc4sc(-c5ccccc5)cc34)CC2)cc1	?	0	?	11.2µM	0	0
COc1ccccc1CCNS(=O)(=O)CCNC(=O)c1ccccc1	0	0	0	0	0	0
O=C(O)c1[nH]c2ccccc2c1NS(=O)(=O)c1ccc(F)cc1	0	0	0	0	35µM	0
CCCCN1C(C(=O)c2ccccc2)=C(OC(=O)CC)c2ccccc2S1(=O)=O	-	0	0	22.4µM	-	0
CCOC(=O)CC(c1ccc(N)cc1)n1c(C)ccc1C (configuration not stated)	0	0	?	-	0	0
Cc1cccc(N2CCN(C(=O)c3cnn(-c4cccc(Cl)c4C)c3C3CCNCC3)CC2)c1C	-	0	?	0	-	0
C=CCN1C(=O)[C@@H](CC(=O)NCc2ccc(OC)c(OC)c2)[C@]2(C(=O)OCC)CCCCC/C=C/12	-	-	0	-	-	-
Cc1cc(-c2csc(N)n2)c(C)n1Cc1ccco1	0	0	28µM	0	0	0
Cc1ccc(C)c(NC(=O)CSc2ncc3c(n2)-c2ccc(Cl)cc2N(C)S3(=O)=O)c1	-	0	0	0	-	0
O=c1oc2c(CN3CCCC3)c(O)ccc2cc1-c1ccccc1	-	0	0	0	-	0
O=C(c1cccs1)N1CCCc2cc(NS(=O)(=O)c3ccc(F)cc3)ccc21	-	0	0	0[9.22 µM]	-	0
O=C1C=C(c2ccccc2)CC(/C=C/c2ccccc2)C1 (configuration not stated)	0	-	-	?	16µM	0
Cc1ccc(Cc2nc3ccccc3nc2SCC(=O)N2CCCCC2C)cc1 (configuration not stated)	-	0	?	35µM	-	0
O=C(/C=C/c1ccccc1)Nc1cccnc1Cl	0	0	0	7.94µM	0	0
COCCCNC(=S)N1CCN(c2nc(-c3ccc(F)cc3)cs2)CC1	0	0	?	22.4µM	0	?
SMILES	aSyn rescue	ERG Ets-DNA blk	FUS yeast rescue	TDP-43 yeast inh	Mito fusion yeast	Abeta yeast res
CC(=O)c1nn(-c2ccc(Cl)cc2)cc1C(=O)c1ccccc1	0	0	0	0	-	0
OC(c1ccccc1)c1nc(-c2cccc(F)c2)cs1 (configuration not stated)	0	-	0	?	-	0
CC(=O)N1CCN(c2ncnc3sc(-c4ccccc4)cc23)CC1	0	0	0	0	0	0
COc1ccccc1NC(=O)Cn1c(=O)n(CCCCCC(=O)NCc2ccccc2)c(=O)c2sccc21	-	0	0	0	-	0
CCn1c(CN2c3ccccc3Sc3ccccc32)n[nH]c1=S	0	0	0	0	0	15.8µM
CCn1c(=O)c(-c2ccccc2)c(O)c2ccccc21	0	0	0	?	0	0
